From PubChem BioAssay AID1259313 (Sanford-Burnham Center for Chemical Genomics, 2017)
Among all 340,000 compounds or so, about 8,500 (2.5%) were called active. This is one part of a sample in which actives are shown more often than they occur. Values without a mark were called inactive.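 The calls were made as follows: active = melting temperature shift of at least 10% of the positive control shift, at one fixed dose; inactive = the rest.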

The compounds below were run on Glutamate receptor ionotropic, NMDA 3A (GRIN3A) ligand-binding domain (assay: binders of NR3A ligand-binding domain, primary screen, biophysical, differential scanning fluorimetry, uHTS (AID 1259313)). Conditions: NR3A LBD differential scanning fluorimetry, at 25 µM, stronger effect = higher value, 0% = protein alone, 100% = glycine-bound protein.

Compound | Tm shift relative to glycine control
O=C(Nn1c(SCc2ccc([N+](=O)[O-])cc2)nc2ccccc2c1=O)c1ccc(F)cc1 | 14.8% (active)
CN(C)/C=C(/C(=O)c1ccccc1)S(=O)(=O)c1ccc(Cl)cc1 | -1.01%
CCOc1cc(/C=N/O)ccc1OCc1ccccc1F | -0.35%
O=C(O)c1cscn1 | -2.23%
COc1ccc(OC)c(-c2csc(NC(=O)COC(=O)C3CC3)n2)c1 | -1.41%
Fc1ccc(/C=N/n2c(COc3ccccc3)n[nH]c2=S)cc1 | -0.74%
Cc1ccccc1NC(=O)C(C)c1ccc(-c2ccccc2)c(F)c1 (configuration not stated) | -4.35%
O=C(CSc1nc2ccccc2c(=O)[nH]1)Nc1nc(-c2ccc(Br)cc2)cs1 | 36.1% (active)
CCN(CC)c1ccc(NC(=O)C2CCC(CNc3c(N4CCCC4)c(=O)c3=O)CC2)c(C)c1 (configuration not stated) | 1.77%
O=C(CC1SC(N2CCOCC2)=NC1=O)Nc1ccccc1F (configuration not stated) | -1.22%
COC(=O)[C@H](Cc1ccccc1)NC(=O)Nc1ccc(S(N)(=O)=O)cc1 | -3.46%
N#CCC(=O)NC1CCC(CC2CCC(NC(=O)CC#N)CC2)CC1 (configuration not stated) | 0.51%
Cc1ccc(S(=O)(=O)N2CCN(C(=O)c3cc(S(=O)(=O)N4CCOCC4)ccc3F)CC2)cc1 | -1.16%
Nc1nonc1-n1nnc(C(=O)N/N=C/c2c[nH]c3ccccc23)c1-c1ccccc1 | 31.6% (active)
COc1cc(/C=C2\SC(=O)NC2=O)ccc1OCc1ccc(Cl)nc1 | 25.9% (active)
Cc1ccc(NC(=O)Nc2ccccc2)c(Br)c1 | -0.75%
CCOC(=O)C1Nc2ccc(C(F)(F)F)cc2C2C=CCC12 (configuration not stated) | 52.4% (active)
COc1ccc(CCNC(=O)C(=O)Nc2ccc3nc4n(c(=O)c3c2)CCCCC4)cc1OC | -0.47%
O=C(Nc1ccc(C2CC2(Cl)Cl)cc1)c1cccc([N+](=O)[O-])c1 (configuration not stated) | -0.36%
O=C(CN1CCN(S(=O)(=O)c2ccc(Br)cc2)CC1)Nc1ccccc1C(=O)c1ccccc1 | -0.96%
O=C(Nc1ccc(N2CCOCC2)cc1)c1cccc(S(=O)(=O)N2CCOCC2)c1 | 1.57%
Cc1c(C(=O)Nc2ccccc2Cl)oc2ccc(S(=O)(=O)N3CCC4(CC3)OCCO4)cc12 | -0.83%
COc1ccc2[nH]c3c(c2c1)CCN1C(=O)C(CC(=O)NCCCN(C)C)C[C@H](C(=O)N2CCOCC2)[C@@]31CCC1CCCC1 (some centres not stated) | 0.34%
COC(=O)c1c(NC(=O)CN(c2ccc(C)c(C)c2)S(C)(=O)=O)sc2c1CCCC2 | -7.55%
O=C(NCCc1c[nH]c2ccccc12)C1CCN(Cc2ccc(Br)cc2)CC1 | -4.03%
CSc1nc2c(c(=O)[nH]1)C(c1cccc(Cl)c1Cl)CC(=O)N2 (configuration not stated) | -1.69%
COc1ccc(NC(=O)Cn2nnc(C(=O)NCCc3ccc(OC)c(OC)c3)c2N)cc1 | -0.6%
